Experimental data taken from PubChem BioAssay.
Activity calls are given as the source filed them. The rule behind the calls is not given here.

The compounds below were run against Pantothenate synthetase (Mycobacterium tuberculosis (strain ATCC 25618 / H37Rv)) (UniProt P9WIL5) (assay: Coupled enzyme confirmation of inhibitors against recombinant Mtb PanC (AID 375;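 note: 0% = full reaction with vehicle and 100% = no enzyme background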)). Settings: coupled enzyme assay; at 10 µM, stronger effect = higher value.
Chain of Pantothenate synthetase (Mycobacterium tuberculosis (strain ATCC 25618 / H37Rv)) (P9WIL5 whole entry, looked up): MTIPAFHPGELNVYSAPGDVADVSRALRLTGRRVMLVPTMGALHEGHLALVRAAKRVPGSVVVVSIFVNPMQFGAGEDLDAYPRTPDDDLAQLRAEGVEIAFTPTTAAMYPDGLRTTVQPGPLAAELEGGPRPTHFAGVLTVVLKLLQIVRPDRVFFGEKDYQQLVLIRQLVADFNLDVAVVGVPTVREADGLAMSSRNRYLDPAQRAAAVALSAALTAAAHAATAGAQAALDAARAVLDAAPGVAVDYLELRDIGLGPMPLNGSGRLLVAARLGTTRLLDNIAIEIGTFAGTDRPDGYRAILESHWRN

Compound | inhibition
COc1ccc(NC(=O)N(C2CCCCC2)C2CCN(C(C)C)CC2)c(OC)c1 | 0% (inactive)
CCCC(CCC)n1[nH]c(=O)c2c(C)cc(C)nc21 | 0% (inactive)
CC1CCCC(NC(=O)CSc2ncccc2C(=O)O)C1C (stereo not given) | 0% (inactive)
COc1ccc(C(C(=O)NC2CCCCC2)N2CCC3(CC2)OCCO3)cc1 (stereo not given) | 0% (inactive)
O=C(CCN1C(=O)c2ccccc2C1=O)NCCN1CCOCC1 | 0% (inactive)
Cc1[nH]nc(N=CC2=C(O)CC(C)(C)CC2=O)c1-c1ccc(Cl)cc1 | 0% (inactive)
Cc1ccccc1-n1c(=O)cc(N2CCN(C(=O)c3ccco3)CC2)[nH]c1=O | 0% (inactive)
CC1CN(CC(O)COc2ccccc2C(C)(C)C)CC(C)O1 (stereo not given) | 0% (inactive)
FC(F)(F)c1nnc2ccc(NCn3nnc4ccccc43)nn12 | 3% (inactive)
COc1ccccc1C(=O)n1nc(-c2ccccc2)nc1N | 2% (inactive)
O=C(CCC(=O)OCCCC(F)(F)C(F)(F)F)NC1CCCCC1 | 0% (inactive)
CCOC(=O)c1c(C(F)(F)C(F)(F)C(F)(F)C(F)(F)F)n[nH]c1C | 8% (inactive)
Cc1ccc(OCCN2CCN(C(=O)CCC(=O)Nc3nnc(C)s3)CC2)cc1 | 1% (inactive)
Cc1cc(C)n2c(SCC(=O)Nc3cc(C)on3)nnc2n1 | 17% (inactive)
COc1ccc(CCNC(=O)CN(c2ccccc2OC)S(C)(=O)=O)cc1 | 0% (inactive)
O=c1/c(=C/c2ccco2)sc2nc(-c3ccccc3Br)nn12 | 0% (inactive)
CCN(CC)CCCNS(=O)(=O)c1ccc(OC)cc1 | 3% (inactive)
COc1cc(=O)[nH]c(SCc2c(F)c(F)c(F)c(F)c2F)n1 | 2% (inactive)
CSc1nnc(-c2nnc(SC)n2-c2ccccc2)n1-c1ccccc1 | 0% (inactive)
CCOc1nc(SCCOc2ccccc2)nc(N(C)C)n1 | 4% (inactive)

Compound | inhibition
O=C(O)CCC(=O)Nc1nc(-c2ccccc2)cs1 | 0% (inactive)
O=C(c1cnn2c(C(F)(F)F)cc(-c3ccco3)nc12)N1CCc2ccccc2C1 | 3% (inactive)
Cc1occc1C(=O)Nc1cccc2ccccc12 | 0% (inactive)
O=S(=O)(c1ccc(Br)s1)N1CCCCC1 | 0% (inactive)
CCOC(=O)CSc1nc2sc(C)c(C)c2c(=O)[nH]1 | 0% (inactive)
CC(C)OC(=O)CSc1nnc(-c2ccc(C(C)(C)C)cc2)n1N | 0% (inactive)
Cc1c(C(=O)OC2CCC(C)CC2)[nH]c2c1C(=O)CCC2 (stereo not given) | 2% (inactive)
CN(C)S(=O)(=O)c1ccc(C(=O)Nc2ccccc2C(=O)O)cc1 | 8% (inactive)
NC(=O)C1CCN(CC(=O)N2c3ccccc3CCc3ccccc32)CC1 | 0% (inactive)
Cc1ccnc(NC(=O)CCC(=O)N(CC(=O)NC(C)(C)C)C2CCCC2)c1 | 0% (inactive)
Cc1csc(NC(=O)c2ccco2)n1 | 0% (inactive)
Cc1c(C#N)c2ccccc2n1CC(=O)N1CCc2ccccc2C1 | 0% (inactive)
CCN(C(=O)CN1CCN(c2ccccc2OC)CC1)c1c(N)n(Cc2ccccc2)c(=O)[nH]c1=O | 0% (inactive)
Cc1nc2ccc(C(=O)c3ccccc3)cc2[nH]1 | 0% (inactive)
CN(C)/C=C1\N=C(c2ccc(Cl)cc2Cl)OC1=O | 0% (inactive)
CCOC(=O)c1ccc(NC(=O)N2CCN(CCc3ccccc3)CC2)cc1 | 0% (inactive)
CCN(C#N)c1nc(NC(C)C)nc(NC(C)C)n1 | 5% (inactive)
CC(C)(C)n1cnc2cc(NS(=O)(=O)c3ccc(Br)cc3)ccc21 | 7% (inactive)
Cc1nc2sc(C(c3cccc(F)c3)N3CCCCC3)c(O)n2n1 (stereo not given) | 0% (inactive)
CCC1Oc2ccc(C)cc2N(CC(=O)N(Cc2cccnc2)Cc2ccc(C)o2)C1=O (stereo not given) | 4% (inactive)
